AMA1-RON2 inh – inhibitors of Plasmodium falciparum AMA1-RON2 interaction | AlphaScreen AMA1-biotinylated RON2 peptide binding | Potency, µM (top dose mostly 58.2 µM), actives largely listed as inhibitors | 0.2% of 360,000 active | AID 720542; also: nearly all actives have a fitted effect of over 45% in size
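AMA1 (3D7) with his tag at 25 nM final met compounds first, then biotinylated RON2 peptide at 25 nM; detection used donor plus acceptor beads, 10 µg/mL apiece, read by AlphaScreen after 30 min at room temperature.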
SARS PLP yeast – inhibitors of SARS-CoV papain-like protease in yeast | S. cerevisiae expressing SARS-CoV PLpro, growth rescue | Potency, µM (doses to about 32.9 µM), actives largely listed as activators | 0.19% of 330,000 active | AID 485353; calls by dose curve; also: nearly all actives have a fitted effect of over 55% in size
Pf growth 96h – inhibits malaria parasite growth, 96 h | P. falciparum luciferase reporter growth, 96 h | Potency, µM (series often up to 28.7 µM), usual class: inhibitors | 6.9% of 320,000 active | AID 504834
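96 h incubation, 37 C, 5% CO2, of luciferase-reporter P. falciparum-infected RBCs (2% hematocrit, 0.05% parasitemia final) with test compounds; endpoint luminescence.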
Pf growth 48h – inhibits P. falciparum growth in the first generation, 48 h. P. falciparum luciferase growth in erythrocytes, 48 h. Potency, µM (doses to about 28.7 µM), usual class: inhibitors. 5.9% of 310,000 active. AID 504832
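A one-generation exposure of luciferase-tagged malaria parasites in RPMI 1640/Albumax erythrocyte culture, 37 C and 5% CO2. Inhibition is inferred from decreased luminescence after adding detection reagent.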
Numbers stand for hits; 0 = inactive; ? = inconclusive; - = no result shown; [ ] = another dose, or the depositor's remark. Only some compounds are listed: those with a hit (about 9.4% of all), similar ones and a draw of the others. Unless noted, calls follow the shape of the dose curve; as a rule, active = well fitted curve in the direction sought with a large enough effect; inconclusive = small, poorly fitted or top-dose-only effect, or another doubt; inactive = no such curve, though single readings can be large; an effect the other way counts as inactive or inconclusive.

SMILES	AMA1-RON2 inh	SARS PLP yeast	Pf growth 96h	Pf growth 48h
CCOC(=O)CCCCC(=O)c1[nH]c(=O)[nH]c1C[n+]1ccccc1	-	0	0	?
CCC1CCCCN1C(=O)CCNS(=O)(=O)c1ccc2c(c1)oc(=O)n2C (stereo not drawn)	0	0	2.3µM	?
CCC1CCCCN1CCNS(=O)(=O)c1ccc2c(c1)oc(=O)n2C (stereo not drawn)	0	0	0	0
C/C=C\c1ccc(OC)cc1	-	-	0	0
Cc1c(C(=O)N2CCOCC2)c(S(=O)(=O)Nc2ccc(C(C)C)cc2)c(C)n1C	0	0	10.4µM	0
CCC(c1nnnn1Cc1ccco1)N(Cc1ccccc1OC)Cc1cc2cc(C)ccc2[nH]c1=O (stereo not drawn)	0	0	?	1.5µM
CCOc1ccc(C(CCc2ccccc2)NC(=O)c2ccccc2F)cc1OCC (stereo not drawn)	0	0	1.47µM	-
CCCC1CC(CCc2ccccc2)OS(=O)(=O)N1 (stereo not drawn)	0	0	0	0
O=C(CSc1ncnc2c1cnn2-c1ccccc1Cl)N1CCN(C(=O)c2ccco2)CC1	0	0	7.4µM	0
COc1ccc([C@]23Cc4ccccc4C(O2)C2=C(CC4(CCCCC4)OC2=O)O3)cc1	-	0[6.58 µM]	?	?
CCOC(=O)[C@@H]1[C@H]2COc3ccc(Br)cc3[C@H]2N2C(=O)N(c3ccc(F)cc3)C(=O)[C@@]12C	0	0	?	5.9µM
COc1ccc(CNC(=O)CCNS(=O)(=O)c2ccc3c(c2)oc(=O)n3C)cc1	0	0	12µM	0
COc1cc(C(=O)NC2CCCc3c2cnn3-c2ccccc2F)cc(OC)c1OC (stereo not drawn)	0	0	3.3µM	?
COc1ccc(-c2c(-c3cc(OC)cc(OC)c3)n(C)c3ccc(-c4ccc(SC)cc4)cc23)cc1	0	0	0	0
Cc1cc(N2CCN(C)CC2)nc2ccc(NC(=S)N3CCN(c4ccc(Cl)cc4)CC3)cc12	0	0	0	13.1µM
O=[N+]([O-])c1ccc(N2CCN(C(=S)Nc3cccc(F)c3)CC2)cc1	0	0	0	3.29µM
CC(C)COP(=O)(c1ccc(N(C)C)cc1)C(O)c1ccc(Br)cc1 (stereo not drawn)	0	0	10µM	?
CCOC(=O)C1=C(C)N(C)C(=S)NC1c1ccc(Cl)cc1Cl (stereo not drawn)	0[11.6 µM]	?	15µM	0
Cc1ccc(NC(=O)c2ccccc2OCC(=O)Nc2ccccc2F)cc1S(=O)(=O)N(C)C	0	0	7.38µM	9.28µM
C/C(CC(=O)Nc1ccc(N(C)C)cc1)=N\NC(=O)c1ccc(Cl)cc1	0	0	0	0[0.00184 µM]
CCOC(=O)[C@@H]1[C@H]2COc3cc(OC)ccc3[C@@H]2N2C(=O)N(c3ccc(OC)cc3)C(=O)[C@@]12C	0	0	-	-
CC(=O)OCC(=O)[C@@]1(O)CCC2C3C[C@H](C)C4=CC(=O)C=CC4(C)C3C(O)CC21C (stereo partly drawn)	-	-	0	0
Cc1cc(N2CCN(C)CC2)nc2ccc(NC(=S)N3CCN(c4cccc(Cl)c4)CC3)cc12	0	0	0	?
CCOC(=O)c1c(CN2CCOCC2)n(-c2ccccc2)c2cc(Br)c(O)c(CN(C)C)c12	0	0	2.62µM	13.1µM
O=C(C1=C(O)C(=O)N(Cc2cccnc2)C1c1cccc(Oc2ccccc2)c1)c1ccco1 (stereo not drawn)	0	0	-	-
SMILES	AMA1-RON2 inh	SARS PLP yeast	Pf growth 96h	Pf growth 48h
O=C1N[C@H]2CC=C[C@H]2N(Cc2cccs2)c2ccccc21	0	0	-	-
Cc1cc(S(=O)(=O)N2CCCCC2CCNC(=O)C(=O)NCCN2CCOCC2)ccc1F (stereo not drawn)	0	-	-	-
COc1ccc(CN(CCC(c2ccccc2)C2CCOC(C)(C)C2)C(C)=O)cc1 (stereo not drawn)	0	0	0	13µM
CCOc1ccc(C(C)NC(=O)c2cccs2)cc1OCC (stereo not drawn)	0	-	-	-
COCCn1c(=O)[nH]c2cc(C(=O)N3CCN(c4cccc(C(F)(F)F)c4)CC3)ccc2c1=O	0	0	11.7µM	?
CCSc1ccc([C@@H]2[C@H]3C(=O)N(C)C(=O)[C@H]3[C@]3(C(=O)OC)CCCCN23)cc1OC	0	0	?	10µM
CS(=O)(=O)N1N=C(c2ccccc2)CC1c1ccc2c(c1)OCO2 (stereo not drawn)	0	0	0	0
Cc1ccc(C(=O)NC(N(C)C)C(Cl)(Cl)Cl)cc1 (stereo not drawn)	0	0	0	0
Cc1ccc(-c2ccc(=O)n(CC(=O)NCCCN3CCCCC3C)n2)cc1 (stereo not drawn)	0	0	0	0
CS(=O)(=O)c1ccc(C(=O)N2CCN(C(=O)c3ccco3)CC2)cc1	0	0	0	0
Cc1ccc2[nH]c(=O)c(CN(CCCO)C(C)c3nnnn3Cc3ccco3)cc2c1 (stereo not drawn)	0	0	0	2.3µM
O=S(=O)(c1ccc2ccccc2c1)N1CCN(c2ccc(O)cc2)CC1	0	0	-	-
Cc1ccc(C(O)P(=O)(OCCC(C)C)c2ccc(N(C)C)cc2)cc1 (stereo not drawn)	0	0	?	12µM
Cc1c(Nc2nc(-c3ccc(Cl)cc3)cs2)c(=O)n(-c2ccccc2)n1C	0	?	13µM	0
O=[N+]([O-])c1cc([N+](=O)[O-])c(Oc2ccc(Br)cc2Br)cc1NN1CCCCC1	0	0	12µM	0
CCC/C(=N/NC(=O)c1csc(C)c1C)c1ccc(Cl)s1	0	0	-	0
COC(=O)c1ccc(C(=O)NC2CCCc3c2cnn3-c2ccccc2F)nc1 (stereo not drawn)	0	0	?	0
CCOC(=O)Cc1ccc(Nc2nc3cc(-c4sccc4C)sc3c(=O)n2C)cc1	0	-	-	-
Cc1ccccc1-n1ncc2c1CC(C)(C)CC2NC(=O)CCn1cncn1 (stereo not drawn)	0	0	0	?
Cc1ccc(NC(=O)C(C)Sc2nc3nc(C)cc(C)n3n2)cc1 (stereo not drawn)	0	0	0	?
CCc1ccc(-n2c(SCC(=O)Nc3cccc(S(=O)(=O)NC4=NCCCCC4)c3)nc3ccccc3c2=O)cc1	0	0	?	?
CC(C)(C)OC(=O)NCc1ccc(CNC(=O)c2nc[nH]c2C(=O)N2CCN(c3ccccc3)CC2)cc1	0	0	0	13µM
CC(=O)Nc1cc(-c2ccc(S(C)(=O)=O)cc2)cn2c(-c3ccc(F)c(Cl)c3)cnc12	0	-	-	-
Cc1ccc(C(=O)C=CNNC(=O)c2ccccc2)cc1	0	0	?	0
COc1cccc(CC(=S)N2CCOCC2)c1	0	0	0	0
SMILES	AMA1-RON2 inh	SARS PLP yeast	Pf growth 96h	Pf growth 48h
C[C@@H](NC(=O)c1nc[nH]c1C(=O)NCc1ccc(CNC(=O)OC(C)(C)C)cc1)c1ccccc1	0	0	?	12µM
Cc1ccc(C)c(S(=O)(=O)N2CCN(c3nc(CN4CCOCC4)nc4sc(C)c(C)c34)CC2)c1	0	0	12µM	12µM
O=P(OC1CCCCC1)(OC1CCCCC1)C(O)c1ccc(Cl)cc1Cl (stereo not drawn)	0	0	-	1.85µM
Cc1cc(N2CCN(C)CC2)nc2ccc(NC(=S)N3CCN(c4ccc(F)cc4)CC3)cc12	0	0	3.7µM	0
CC(=O)NC12CC3CC(C1)CC(C(=O)N1CCN(S(=O)(=O)c4ccccc4[N+](=O)[O-])CC1)(C3)C2	0	0	?	?
CC(C)(C)OC(=O)NCc1ccc(CNC(=O)c2nc[nH]c2C(=O)NCc2ccc(CNC(=O)OC(C)(C)C)cc2)cc1	0	0	-	-
CCOC(=O)N1CCC(NC(=S)Nc2ccc3nc(N4CCN(C)CC4)cc(C)c3c2)CC1	0	0	0	?
COc1ccc([C@]23Cc4ccccc4C(O2)C2=C(CC(C)(C)CC2=O)O3)cc1	-	0[6.58 µM]	0.6µM	?
